Inconclusive results are not listed. Active and inactive are the calls of the source. Unless noted, the call rests on the fitted dose curve; in most records, active means well fitted curve in the direction sought with a large enough effect in the repeat runs; inconclusive means weak or mixed curves; inactive means no such curve, though single readings can be large; an effect the other way counts as inactive or inconclusive.
How the values were obtained:
[1] = qHTS RealTime-Glo MT Cell Viability Assay in HEK293 cells - 8 hour (AID 1224887); further: top concentration of the series differs between compounds; nearly all actives have a fitted effect of over 50% in size
Outline: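 Nonlytic bioluminescent viability monitoring. HEK293 at 600 cells/well with reagent; 5 h settle; compound transfer by pintool; plates held at 37 C and read at set time points.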

[2] = A CellTox Green Cytotoxicity Assay to monitor cytotoxicity in HEK293 cells - 16 hour (AID 1224888); further: nearly all actives have a fitted effect of over 35% in size
Outline: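 Cytotoxicity was tracked continuously in HEK293 cells by a DNA-binding dye excluded from viable cells. Compounds were transferred in DMSO 5 h after seeding; fluorescence was recorded at intervals up to 40 h.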

[3] = A CellTox Green Cytotoxicity Assay to monitor cytotoxicity in HepG2 cells - 8 hour (AID 1224890); further: nearly all actives have a fitted effect of over 45% in size; further: potency means the concentration at half of the fitted maximal effect
Outline: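 Real-time, homogeneous cytotoxicity readout: dead-cell DNA staining by CellTox Green in HepG2 monolayers, fluorescence measured at timed intervals up to 40 h of continuous compound exposure.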

[4] = qHTS assay to identify small molecule antagonists of the estrogen receptor alpha (ER-alpha) signaling pathway using the BG1 cell line in the presence of 0.1 nM 17-beta-estradiol - cell viability counter screen (AID 1259241); further: nearly all actives have a fitted effect of over 40% in size
Outline: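 VM7Luc4E2 cells (endogenous full-length ER-alpha, 4xERE-luciferase), cultured 5 days in charcoal-stripped serum, exposed to compounds with 0.1 nM 17beta-estradiol (final) for 22 hr at 37C. Viability read in same wells as live-cell protease fluorescence after 30 min.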

[5] = qHTS assay to identify small molecule antagonists of the androgen receptor (AR) signaling pathway using the MDA cell line in the presence of 0.5 nM R1881 - cell viability counter screen (AID 1259242); further: nearly all actives have a fitted effect of over 45% in size; further: potency means the concentration at half of the fitted maximal effect
Outline: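 Cytotoxicity toward MDA-kb2 cells is measured by CellTiter-Fluor live-cell protease fluorescence after 16 hr compound exposure at 37C in the presence of 0.5 nM R1881 stimulator.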

[6] = qHTS assay to identify small molecule HDAC inhibitors (AID 1259364); further: top concentration of the series differs between compounds; nearly all actives have a fitted effect of over 45% in size
Outline: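 Homogeneous cell-based luminescent assay of endogenous class I/II HDAC activity; HCT-116 cells, 2 h compound exposure, 30 min HDAC-Glo development at RT.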

[7] = qHTS assay to identify small molecule HDAC inhibitors - cell viability counter screen (AID 1259365); further: series mostly up to about 92 µM; nearly all actives have a fitted effect of over 50% in size
Outline: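 Wild-type HCT-116 cells, 1,500/well, cultured overnight, then compound-treated 2 h at 37 C. Viability measured as ATP luminescence with CellTiter-Glo after 30 min at room temperature.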

[8] = qHTS RealTime-Glo MT Cell Viability Assay in HepG2 cells - 0 hour (AID 1224889); further: nearly all actives have a fitted effect of over 50% in size
Outline: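 HepG2 cells (600/well) were dispensed with RealTime-Glo reagents, incubated 5 h at 37 °C, then treated with compounds in DMSO for up to 40 h. Nonlytic NanoLuc luminescence reflecting viable cells was read at each stated time point.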

[9] = target: Estrogen receptor (Homo sapiens) (UniProt P03372); test: qHTS assay to identify small molecule antagonists of the estrogen receptor alpha (ER-alpha) signaling pathway using the BG1 cell line in the presence of 0.1 nM 17-beta-estradiol (AID 1259244); further: nearly all actives have a fitted effect of over 50% in size
Chain of Estrogen receptor (Homo sapiens) (P03372 whole entry, looked up): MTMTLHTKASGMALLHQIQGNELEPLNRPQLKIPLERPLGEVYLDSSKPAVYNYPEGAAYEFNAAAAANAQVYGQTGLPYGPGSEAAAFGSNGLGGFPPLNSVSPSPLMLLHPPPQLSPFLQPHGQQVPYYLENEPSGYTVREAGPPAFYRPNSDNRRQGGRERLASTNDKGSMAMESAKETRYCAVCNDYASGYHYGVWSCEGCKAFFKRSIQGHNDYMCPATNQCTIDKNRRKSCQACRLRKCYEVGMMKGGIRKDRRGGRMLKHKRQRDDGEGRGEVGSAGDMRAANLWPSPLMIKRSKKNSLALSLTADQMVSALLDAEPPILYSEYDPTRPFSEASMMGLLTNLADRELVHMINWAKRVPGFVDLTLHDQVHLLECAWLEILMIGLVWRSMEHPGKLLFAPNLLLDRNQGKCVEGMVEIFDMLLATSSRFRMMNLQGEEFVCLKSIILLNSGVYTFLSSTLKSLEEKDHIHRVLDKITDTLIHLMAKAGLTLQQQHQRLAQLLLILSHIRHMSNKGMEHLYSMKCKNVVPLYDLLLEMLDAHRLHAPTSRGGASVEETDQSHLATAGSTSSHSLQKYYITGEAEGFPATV
Outline: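 After 5 days in hormone-depleted medium (charcoal-stripped serum, no phenol red), VM7Luc4E2 cells were seeded, incubated 24 h, then co-treated with compound and 0.1 nM (final) estradiol for 22 h before luminescence detection.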

[10] = qHTS assay to identify small molecule phospholipidosis (PLD) inducers (AID 1259344; active means well fitted curve in the direction sought with a large enough effect; an effect the other way counts as inactive or inconclusive)
Outline: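 Phospholipidosis is scored by imaging LipidTOX-stained pits in HepG2 cells exposed to compound for 24 h at 37 C; pit counts and integrated intensities per well and per cell serve as outputs.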
On the % scale 0 is the no-effect control and ±100 the full control effect.

C=COCCOCCOC=C
inactive: Potency [1] | Potency [2] | Potency [3] | Potency [4] | Potency [5] | Potency [6] | outcome [7]

CC(=O)OC(C(=O)c1ccccc1)c1ccccc1 (stereo not given)
inactive: Potency [2] | Potency [8] | Potency [3] | Potency [4] | Potency [5] | Potency [9] | Potency [6] | outcome [7]

CO[Si](CCCCl)(OC)OC
inactive: Potency [2] | Potency [3] | Potency [4] | Potency [5] | Potency [9] | Potency [6] | outcome [7]

c1ccc(CNc2ncnc3nc[nH]c23)cc1
inactive: Potency [2] | Potency [8] | Potency [3] | Potency [4] | Potency [5] | outcome [7]

CC(C)COC(=O)COc1ccc(Cl)cc1Cl
inactive: Potency [1] | Potency [8] | Potency [3] | Potency [4] | Potency [5] | Potency [6] | outcome [7]

CCCCC[Si](OCC)(OCC)OCC
inactive: Potency [1] | Potency [2] | Potency [3] | Potency [5] | Potency [6] | outcome [7]

CCNC(=O)/C=C/c1cccc(Br)c1
inactive: Potency [1] | Potency [2] | Potency [3] | Potency [4] | outcome [10] | outcome [7]

COCC(=O)Nc1c(I)c(C(=O)NCC(O)CO)c(I)c(C(=O)N(C)CC(O)CO)c1I (stereo not given)
inactive: Potency [2] | Potency [8] | Potency [3] | Potency [5] | Potency [9] | outcome [10] | Potency [6] | outcome [7]

O=c1cc(O)c(Cl)c[nH]1
inactive: Potency [1] | Potency [2] | Potency [3] | Potency [4] | outcome [10] | Potency [6] | outcome [7]

O=C(O)CCNC(=O)c1ccccc1
inactive: Potency [1] | Potency [8] | Potency [3] | Potency [4] | Potency [9] | outcome [10] | Potency [6] | outcome [7]

CC(CC(=O)O)CC(C)(C)C (stereo not given)
inactive: Potency [1] | Potency [2] | Potency [3] | Potency [4] | Potency [9] | Potency [6] | outcome [7]

Nc1cc(Cl)cc(S(=O)(=O)O)c1O
inactive: Potency [1] | Potency [8] | Potency [3] | Potency [4] | Potency [5] | Potency [9] | Potency [6] | outcome [7]

CCCCCCCCCCCCCCCCCCN(C)C
inactive: Potency [1] | Potency [3] | Potency [4] | Potency [5] | Potency [9] | Potency [6] | outcome [7]

CNCc1ccccc1
inactive: Potency [1] | Potency [2] | Potency [3] | Potency [4] | outcome [10] | Potency [6] | outcome [7]

O=CO
inactive: activity change, negative = cytotoxicity [1] 8.18% [at 6.97 µM] | activity change, negative = cytotoxicity [8] -14.6% [at 6.97 µM] | cytotoxicity increase [3] -4.28% [at 6.97 µM] | activity change, negative = cytotoxicity [4] -0.2% [at 8.39 µM] | viability change, negative = cytotoxic [5] 2.31% [at 8.39 µM] | activity change, negative = inhibition [6] -0.333% [at 8.39 µM] | activity change, negative = cytotoxicity [7] -1.28% [at 8.39 µM]

CCC(=O)OCCC(C)CCC=C(C)C (stereo not given)
inactive: Potency [1] | Potency [2] | Potency [3] | Potency [6] | outcome [7]

CC(=O)/C=C/c1ccco1
inactive: Potency [1] | Potency [2] | Potency [3] | Potency [4] | Potency [9] | Potency [6] | outcome [7]

COc1ccc(N=Nc2cc(C)c(N=Nc3ccc(S(=O)(=O)O)cc3)cc2OC)cc1
inactive: Potency [1] | Potency [2] | Potency [3] | Potency [6] | outcome [7]
active: Potency [5] 48.6 µM

Oc1ccccc1Cc1ccccc1O
inactive: Potency [2] | Potency [8] | Potency [4] | Potency [9] | Potency [6] | outcome [7]

CCC(O)C(C)(C)C (stereo not given)
inactive: Potency [1] | Potency [8] | Potency [3] | Potency [4] | Potency [9] | Potency [6] | outcome [7]

Cn1c(=O)c2c(ncn2CC2OCCO2)n(C)c1=O
inactive: Potency [1] | Potency [2] | Potency [3] | Potency [4] | Potency [5] | outcome [10] | Potency [6] | outcome [7]

CC(C)(c1ccc(Oc2ccc3c(c2)C(=O)OC3=O)cc1)c1ccc(Oc2ccc3c(c2)C(=O)OC3=O)cc1
inactive: Potency [1] | Potency [2] | Potency [3] | Potency [4] | Potency [9] | Potency [6] | outcome [7]

CCCCCCCCCCCCCCCCI
inactive: activity change, negative = cytotoxicity [1] -0.789% [at 15.8 µM] | activity change [2] -4.25% [at 15.8 µM, active compounds read high] | cytotoxicity increase [3] -10.7% [at 15.8 µM] | activity change, negative = cytotoxicity [4] 7.96% [at 19 µM] | viability change, negative = cytotoxic [5] 2.57% [at 19 µM] | activity change, negative = inhibition [6] 1.82% [at 19 µM] | activity change, negative = cytotoxicity [7] -1.08% [at 19 µM]

O=C(O)c1ccccc1C(=O)Nc1ccc(S(=O)(=O)Nc2nccs2)cc1
inactive: Potency [1] | Potency [2] | Potency [3] | Potency [5] | outcome [10] | Potency [6] | outcome [7]

Nc1cc(S(=O)(=O)O)ccc1S(=O)(=O)O
inactive: Potency [1] | Potency [2] | Potency [3] | Potency [4] | Potency [5] | Potency [6] | outcome [7]

CNC(=O)C(c1ccccc1)c1ccccc1
inactive: Potency [1] | Potency [2] | Potency [4] | Potency [9] | Potency [6]

CCCCC(C)C(=O)O (stereo not given)
inactive: Potency [1] | Potency [2] | Potency [4] | Potency [5] | Potency [6] | outcome [7]

C=C[C@@H](C)CCC=C(C)C
inactive: Potency [1] | Potency [2] | Potency [3] | Potency [4] | Potency [6] | outcome [7]

C1=CCC(c2ccccc2)CC1 (stereo not given)
inactive: Potency [1] | Potency [2] | Potency [3] | Potency [6] | outcome [7]

COc1cc([N+](=O)[O-])ccc1N
inactive: Potency [1] | Potency [2] | Potency [3] | Potency [9] | outcome [7]

CCCCCCCCCOCC1CO1 (stereo not given)
inactive: Potency [1] | Potency [2] | Potency [3] | Potency [6] | outcome [7]

C[CH2][Ge]([Cl])([CH2]C)[CH2]C
inactive: Potency [1] | Potency [2] | Potency [3] | Potency [4] | Potency [5] | Potency [6]

C=C(C)C(=O)OC1CC(C)CC(C)(C)C1 (stereo not given)
inactive: Potency [1] | Potency [2] | Potency [3] | Potency [4] | Potency [5] | Potency [6] | outcome [7]

CCCCC(CC)CNC(=O)CC(C)OC(=O)CCC(=O)O (stereo not given)
inactive: Potency [1] | Potency [2] | Potency [4] | Potency [9] | Potency [6] | outcome [7]
active: Potency [3] 26.8 µM

C=CCOC(=O)c1ccc(C(=O)OCC=C)c(C(=O)OCC=C)c1
inactive: Potency [1] | Potency [2] | Potency [3] | Potency [4] | Potency [9] | Potency [6] | outcome [7]

COC(/C=C(\C)CCC=C(C)C)OC
inactive: Potency [1] | Potency [3] | Potency [4] | Potency [9] | Potency [6] | outcome [7]

CCOC(=O)CC(CC(=O)OCC)(OC(C)=O)C(=O)OCC
inactive: Potency [1] | Potency [2] | Potency [3] | Potency [4] | Potency [5] | Potency [6] | outcome [7]

From PubChem BioAssay (Tox21)
